From PubChem BioAssay (NCATS)
A number with no mark means an inactive call. Records with an inconclusive call do not appear. A call without a number means that no potency is given here. Calls of active or inactive are those of the source. The call rests on the fitted dose curve; in most records, active means well fitted curve in the direction sought with a large enough effect; inconclusive means small, poorly fitted or top-dose-only effect, or another doubt; inactive means no such curve, though single readings can be large; an effect the other way counts as inactive or inconclusive.

What was measured:
[1] = target: Glutathione peroxidase 1 (Homo sapiens) (UniProt P07203); assay: Primary qHTS Assay for Inhibitors of Recombinant Selenoprotein Glutathione Peroxidase 1 (GPX1) (AID 1845191); further: nearly all actives have a fitted effect of over 65% in size; further: potency means the concentration at half of the fitted maximal effect
In short: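 NADPH consumption tracked by fluorescence at 340/450 nm between t=0 and t=15 min, room temperature. Final mix: 10 nM GPX1, 100 nM glutathione reductase, 1 mM GSH, 0.5 mM NADPH, 0.5 mM cumene hydroperoxide, 0.01% BSA; 30 min compound–enzyme preincubation.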

[2] = target: Phospholipid hydroperoxide glutathione peroxidase GPX4 (Homo sapiens) (UniProt P36969); assay: Primary qHTS Assay for Inhibitors of Recombinant Selenoprotein Glutathione Peroxidase 4 (GPX4) (AID 1845192); further: nearly all actives have a fitted effect of over 65% in size
In short: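 NADPH consumption followed by fluorescence at 340/450 nm, t=0 and after 15 min at room temperature. Reaction started with cumene hydroperoxide (0.5 mM final) after 30 min compound–GPX4 preincubation; final 200 nM GPX4, 100 nM GR, 1 mM GSH, 0.5 mM NADPH.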

[3] = target: Luciferin 4-monooxygenase (Photinus pyralis) (UniProt P08659); assay: Primary firefly luciferase (FLuc) qHTS assay for identification of artifact compounds. (AID 1845220); further: nearly all actives have a fitted effect of over 60% in size
In short: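 FLuc 10 nM; luciferin 10 uM; ATP 10 uM; Tris-acetate pH 7.6, Mg-acetate 10 mM; 15 min RT preincubation; 5 min reaction; luminescence.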

[4] = Primary fluorescence-based thiol-reactive (MSTI) qHTS assay for identification of artifact compounds. (AID 1845221); further: nearly all actives have a fitted effect of over 65% in size; further: potency means the concentration at half of the fitted maximal effect;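 on activity change, negative = thiol reactive: series mostly up to about 54 µM; thiol-reactive compounds lower the probe fluorescence signal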
In short: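 qHTS titration of compound; 4 uM MSTI, PBS pH 7.4, 2% DMSO; 1 h RT, dark; fluorescence 525/598 nm; normalized to Acetyl-MSTI and MSTI; 4-parameter Hill fit.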

[5] = tested on: Nanoluciferase (engineered Oplophorus gracilirostris luciferase); assay: Primary Nanoluciferase (NLuc) qHTS assay for identification of artifact compounds. (AID 1845222);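 further: NLuc secreted into diluted conditioned medium of S16 cells; series mostly up to about 54 µM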
In short: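 NLuc from S16 cell medium (1:55) plus test compounds, 15 min, room temperature. Luminescence after Nano-Glo (1:100) addition, 5 min.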

[6] = Primary redox qHTS assay for identification of artifact compounds. (AID 1845223)
In short: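 Redox-cycling detection via DTT (250 uM final) oxidation coupled to Amplex Red (25 uM)/HRP (250 mU/mL) in HBSS. 15 min preincubation plus 30 min after DTT, room temperature. Ex/Em 525/598 nm; 4-parameter Hill fit against DMSO and 10 uM DA3003.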

Phospholipid hydroperoxide glutathione peroxidase GPX4 (Homo sapiens), sequence (P36969 whole entry, looked up): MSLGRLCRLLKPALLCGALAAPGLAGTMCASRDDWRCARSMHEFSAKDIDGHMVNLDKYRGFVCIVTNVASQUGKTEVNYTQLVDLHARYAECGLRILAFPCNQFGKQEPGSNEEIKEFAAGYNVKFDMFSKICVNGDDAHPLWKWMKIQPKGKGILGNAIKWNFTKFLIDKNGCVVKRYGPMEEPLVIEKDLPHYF
Glutathione peroxidase 1 (Homo sapiens), sequence (P07203 whole entry, looked up): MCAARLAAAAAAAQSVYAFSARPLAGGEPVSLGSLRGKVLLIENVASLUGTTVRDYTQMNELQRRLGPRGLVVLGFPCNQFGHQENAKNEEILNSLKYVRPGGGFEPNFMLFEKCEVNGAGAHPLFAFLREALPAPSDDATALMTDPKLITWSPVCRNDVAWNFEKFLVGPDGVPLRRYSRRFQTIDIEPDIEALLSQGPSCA

Compound | Potency [1] | Potency [2] | Potency [3] | Potency [4] | Potency [5] | Potency [6] | outcome [3] | activity change, negative = thiol reactive [4] | activity, negative = inhibition [5] | redox activity (% of DA3003) [6]
C=C(C(=O)O[C@H]1C/C(C)=C/CC/C(CO)=C/[C@H]2OC(=O)C(=C)[C@H]12)C(O)CO (stereo not given in full) | inactive | inactive | inactive | inactive | inactive | inactive | – | – | – | –
NS(=O)(=O)Nc1ncnc(OCCOc2ncc(Br)cn2)c1-c1ccc(Br)cc1 | inactive | inactive | inactive | inactive | inactive | inactive | – | – | – | –
O=C(Cc1c(F)cccc1F)Nc1cc(OCc2ccc(Cl)cc2)ccn1 | inactive | inactive | inactive | inactive | inactive | inactive | – | – | – | –
CC1(C)CC[C@]2(C(=O)O)[C@H](O)C[C@]3(C)C(=CCC4[C@@]5(C)CC[C@H](O[C@@H]6O[C@H](CO[C@@H]7OC[C@H](O)[C@H](O)[C@H]7O[C@@H]7OC[C@H](O)[C@H](O)[C@H]7O)[C@@H](O)[C@H](O)[C@H]6O)C(C)(C)C5CC[C@]43C)[C@@H]2C1 (stereo not given in full) | inactive | inactive | – | – | – | – | inactive [at 11.6 µM] | 133% [at 11.5 µM] | 1.1% [at 11.6 µM] | 16.3% [at 11.5 µM]
O=C(c1ccccn1)N(Cc1cccs1)C1(C(=O)NC2CCCCC2)CCCCC1 | inactive | inactive | inactive | inactive | inactive | inactive | – | – | – | –
C=C1C(=O)OC2C3=C(C)C(=O)CC3C(C)CC(O)C12 (stereo not given) | inactive | inactive | inactive | 11.9 µM (active) | inactive | inactive | – | – | – | –
CCc1ccccc1OC[C@@H](O)CN[C@H]1CCCc2ccccc21 | inactive | inactive | inactive | inactive | inactive | inactive | – | – | – | –
O=C(N[C@H]1CCN(C(=O)c2cc(C(F)(F)F)cc(C(F)(F)F)c2)[C@H](Cc2ccc(Cl)cc2)C1)c1ccnc2ccccc12 | inactive | inactive | inactive | inactive | inactive | inactive | – | – | – | –
C=C1C(=O)O[C@@H]2[C@H]1CCC(C)=C(CCC(=O)O)[C@@]2(C)O | inactive | inactive | inactive | inactive | inactive | inactive | – | – | – | –
COc1ccc2nc(-c3cc(OC)c(OC)c(OC)c3)cc(C(=O)NCC(=O)Nc3ccc(C(C)=O)cc3)c2c1 | inactive | inactive | inactive | inactive | inactive | inactive | – | – | – | –
Nc1nc2c(nc(Br)n2[C@@H]2O[C@@H]3COP(=O)(O)O[C@H]3[C@H]2O)c(=O)[nH]1 | inactive | inactive | inactive | inactive | inactive | inactive | – | – | – | –
O=C(NCCCN1CCC2(CC1)OCc1ccccc12)[C@H]1CCCN1Cc1ccccc1 | inactive | inactive | inactive | inactive | inactive | inactive | – | – | – | –
CCC(C)CC(=O)OC1C(=O)C(CO)=CC(O)C1C(C)C (stereo not given) | inactive | inactive | inactive | inactive | inactive | inactive | – | – | – | –
C=C(C(=O)OC)[C@@H]1CC=C2C=CC(=O)[C@H](C)[C@@]2(C)C1 | inactive | inactive | inactive | inactive | inactive | inactive | – | – | – | –
Cc1csc(N(C(=O)CSc2ccc(-c3ccccc3)nn2)C2CC2)n1 | 20.2 µM (active) | inactive | inactive | inactive | inactive | inactive | – | – | – | –
O=C(NCC1(N2CCN(c3ccccc3)CC2)CCOCC1)c1cccnc1Sc1ccccc1 | inactive | inactive | inactive | inactive | inactive | inactive | – | – | – | –
CCCCCCCCC(=O)N[C@H](CN1CCCC1)[C@H](O)c1ccc2c(c1)OCCO2 | inactive | inactive | inactive | inactive | inactive | inactive | – | – | – | –
Cc1cc(C(=O)Cn2cc(C#N)ccc2=O)c(C)n1Cc1ccccc1 | inactive | inactive | inactive | inactive | inactive | inactive | – | – | – | –
C[C@H]1CC[C@@]2(OC1)O[C@H]1CC3C4CC[C@H]5C[C@@H](O)CC[C@]5(C)C4=CC(=O)[C@]3(C)[C@H]1[C@@H]2C (stereo not given in full) | inactive | inactive | inactive | inactive | inactive | inactive | – | – | – | –
O=C(Nc1ccccc1)N1CCN(c2nc(-c3ccccc3)ns2)CC1 | inactive | inactive | inactive | inactive | inactive | inactive | – | – | – | –
C=C(C)C1CCC2(C(=O)O)CCC3(C)C(CCC4C5(C)C(C=O)C(O)C(C)(C)C5CCC43C)C12 (stereo not given) | inactive | inactive | inactive | inactive | inactive | inactive | – | – | – | –
C=C(COC(=O)C(O)C(O)CN)C12OC1C1(C)C(=CC2=O)C(O)C(O)CC1C (stereo not given) | inactive | inactive | inactive | inactive | inactive | inactive | – | – | – | –
COc1ccc(CCCN2CCC(COC(c3ccccc3)c3ccccc3)CC2)cc1 | inactive | inactive | inactive | inactive | inactive | inactive | – | – | – | –
Cc1noc(C)c1-c1cc(O)cc(C(O)c2ccccc2)c1 (stereo not given) | inactive | inactive | inactive | inactive | inactive | inactive | – | – | – | –
COC1=CC(=O)C[C@@H](C)[C@@]12Oc1c(Cl)c(OC)cc(OC)c1C2=O | inactive | inactive | inactive | inactive | inactive | inactive | – | – | – | –
